Glyco luc inh: N-linked glycosylation inhibition | hit rate 0.23% among 360,000 | AID 588692 | reporter increase, % at 12.5 µM | D54 ERlucT glycosylation luciferase reporter, 24 h; percent of 100 nM tunicamycin response;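 active = mean luciferase reporter signal, scaled so untreated is 0 and the glycosylation-blocking control 100, at or above a set limit in every replicate; inconclusive = mean reaches the limit but not every replicate does; inactive = mean below the limit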;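 also: luciferase carries N-glycosylation sites so blocking glycosylation raises the light; 0% = median of neutral control wells and 100% = median of 100 nM tunicamycin wells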
CASP6 VEID inh: blocks human caspase-6 cleavage activity | purified caspase-6, Z-VEID-R110 cleavage fluorescence | inhibition, % at 12.5 µM | hit rate 0.53% among 350,000 | AID 686996;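 active = mean inhibition across replicates at least about 35%, with every replicate also reaching that limit, limit read from the data; inconclusive = only one of the two criteria met; inactive = neither criterion met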;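 also: 0% = median of neutral control wells and 100% = no fluorescence left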
Target sequence (P55212 24-179 limits assumed): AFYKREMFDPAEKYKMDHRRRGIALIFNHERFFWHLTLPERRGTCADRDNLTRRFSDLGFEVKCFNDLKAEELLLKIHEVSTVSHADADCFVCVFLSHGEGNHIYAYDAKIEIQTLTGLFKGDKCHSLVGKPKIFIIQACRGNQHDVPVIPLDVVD
Target sequence (P55212 194-293 limits assumed): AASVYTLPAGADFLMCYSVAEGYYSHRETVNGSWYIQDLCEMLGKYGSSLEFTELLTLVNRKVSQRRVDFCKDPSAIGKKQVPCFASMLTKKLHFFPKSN
SUMO Mot1 rescue: blocks SUMOylation pathway, rescuing yeast Mot1-301 growth; growth rescue, % at 18.8 µM; S. cerevisiae Mot1-301 growth rescue, ATP luminescence, 38.5C; percent above DMSO median, 100 means doubled; hit rate 1% among 320,000;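 active = every valid replicate shows activation above 250% relative to neutral control wells; inactive = the rest, any valid replicate at or below 250%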;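 also: OY570 slx delta 5 strain wells were the positive control but not used for scaling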
ALR inh: inhibitors of human sulfhydryl oxidase ALR; P55789; purified ALR, DTT oxidation, H2O2 HRP-luminol luminescence; inhibition, % (concentration not given with the values); hit rate 3.8% among 290,000; AID 485317;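 active = mean replicate inhibition above about 79%, with every replicate also reaching it, limit read from the data; inconclusive = only one of the two criteria met; inactive = mean below limit and not every replicate reaching it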
Target sequence (P55789 whole entry, looked up): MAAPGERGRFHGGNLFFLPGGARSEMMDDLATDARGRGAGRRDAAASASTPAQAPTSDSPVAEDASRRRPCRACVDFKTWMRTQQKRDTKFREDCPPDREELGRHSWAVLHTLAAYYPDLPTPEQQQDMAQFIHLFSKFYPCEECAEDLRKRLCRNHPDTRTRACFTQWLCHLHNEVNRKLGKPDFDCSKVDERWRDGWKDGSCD
CDK5 inh: CDK5/p35 (human) kinase inhibition. Q00535+Q15078. Recombinant CDK5/p35, ADP-Glo luminescence, 60 min. inhibition, % at 10 µM. hit rate 0.01% among 330,000;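 active = highest replicate inhibition of at least 50% and at least 75% of replicates reaching 50%; inconclusive = only one of the two criteria met; inactive = both criteria failed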;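 also: plate controls were DMSO neutral control for no effect and GW8510 at 10 µM for full effect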
NSD2 HMT inh: inhibitors of human histone methyltransferase NSD2 | O96028 | NSD2 peptide methylation, AlphaScreen, 120 min | inhibition, % at 12.5 µM | hit rate 0.54% among 310,000 | AID 743445; in the data active = inhibition above about 50%
Numbers without * were called inactive. Only some compounds are listed: those with a hit (about 3.9% of all), similar ones and a draw of the others.

How did C=CCNC(=S)Nc1ccc(N(C)C)cc1 do in these assays?
Glyco luc inh: 2; CASP6 VEID inh: 3; SUMO Mot1 rescue: 8; ALR inh: 99*; CDK5 inh: 1; NSD2 HMT inh: 3

How did CC(=O)Nc1ccc(SC[C@H](CC(C)C)N2CCN(CCc3ccccc3)CCC2=O)cc1 do in these assays?
Glyco luc inh: -3; CASP6 VEID inh: -2; SUMO Mot1 rescue: 19; ALR inh: 99*; CDK5 inh: 0

Results for CC(=O)c1c(C)[nH]c(C(=O)Nc2ccccc2N2CCOCC2)c1C ?
Glyco luc inh: 9; CASP6 VEID inh: 5; SUMO Mot1 rescue: -9; ALR inh: 4; CDK5 inh: -2; NSD2 HMT inh: -1

Results for CO[C@@H]1CN(C)C(=O)c2cc(NC(=O)c3ccc(F)cc3)ccc2OC[C@@H](C)N(C(C)=O)C[C@@H]1C ?
CASP6 VEID inh: -1

How did O=C(/C=C/c1cccc([N+](=O)[O-])c1)OCC(=O)N1CCN(C(=O)c2ccco2)CC1 do in these assays?
Glyco luc inh: 1; CASP6 VEID inh: 1; SUMO Mot1 rescue: -15; ALR inh: -10; CDK5 inh: 1; NSD2 HMT inh: 4

Results for COc1ccc(Cc2c(O)nc(SCC(=O)NC(C)(C)C)[nH]c2=O)cc1 ?
Glyco luc inh: 0; CASP6 VEID inh: -1; SUMO Mot1 rescue: -3; ALR inh: 84*; CDK5 inh: 1; NSD2 HMT inh: 1

How did CCOc1ccccc1CNCc1ccc(C(=O)O)cc1 do in these assays?
Glyco luc inh: 2; CASP6 VEID inh: -2; SUMO Mot1 rescue: 6; CDK5 inh: 0; NSD2 HMT inh: -2

How did COCCn1c(=O)[nH]c2cc(C(=O)N3CCN(c4ccc(OC)cc4)CC3)ccc2c1=O do in these assays?
Glyco luc inh: -1; CASP6 VEID inh: 2; SUMO Mot1 rescue: 11; ALR inh: 96*; CDK5 inh: 2; NSD2 HMT inh: 1

Results for C[C@@H]1CCCCO[C@H](CN(C)Cc2ccncc2)[C@@H](C)CN([C@@H](C)CO)C(=O)c2cc(NS(=O)(=O)c3cn(C)cn3)ccc2O1 ?
CASP6 VEID inh: -1

What do the screens show for `C[C@H](CO)N1C[C@H](C)[C@H](CN(C)S(=O)(=O)c2ccc(F)cc2)Oc2ccc(NS(=O)(=O)c3cccs3)cc2C1=O`?
CASP6 VEID inh: 0

What do the screens show for `CN1CCCCN2[C@H](C1)[C@H](c1ccc(Br)cc1)[C@@H]2CO`?
CASP6 VEID inh: 0

Results for CCC(CC)C(=O)Nc1nnc(SCC(=O)NC2CC2)s1 ?
Glyco luc inh: -1; CASP6 VEID inh: 0; SUMO Mot1 rescue: 2; ALR inh: -7; CDK5 inh: 0; NSD2 HMT inh: 4

Results for Cc1ccc(C)c(NC2=C(Cl)C(=O)OC2OC(=O)c2ccco2)c1 (stereo unspecified) ?
Glyco luc inh: 15; CASP6 VEID inh: -5; SUMO Mot1 rescue: 14; ALR inh: 27; CDK5 inh: 1; NSD2 HMT inh: 0

Results for OC(CSc1ccc(F)cc1)CN1CCN(c2ccccc2)CC1 (stereo unspecified) ?
Glyco luc inh: 0; CASP6 VEID inh: -1; SUMO Mot1 rescue: 9; ALR inh: 87*; CDK5 inh: 0; NSD2 HMT inh: -2

What do the screens show for `S=c1[nH]nc(-c2ccco2)n1/N=C/c1ccc(Cl)cc1Cl`?
Glyco luc inh: 0; CASP6 VEID inh: 0; SUMO Mot1 rescue: 7; ALR inh: 73; CDK5 inh: 0; NSD2 HMT inh: 8

Results for Cc1ccc(Sc2nc3c(c(=O)[nH]c(=O)n3C)n2CCc2ccccc2)cc1 ?
Glyco luc inh: 0; CASP6 VEID inh: -6; SUMO Mot1 rescue: -6; ALR inh: -6; CDK5 inh: 0

How did COc1ccc(S(=O)(=O)N(C)C[C@@H]2OCCCC[C@@H](C)Oc3ccc(NC(=O)Nc4ccc5c(c4)OCO5)cc3C(=O)N([C@@H](C)CO)C[C@H]2C)cc1 do in these assays?
CASP6 VEID inh: 1

How did Cc1cccc(NC(=O)CSCC(=O)Nc2cccc3ncccc23)c1 do in these assays?
Glyco luc inh: 0; CASP6 VEID inh: 3; SUMO Mot1 rescue: 58; ALR inh: 99*; CDK5 inh: 1; NSD2 HMT inh: 0

What do the screens show for `CN1[C@@H]2c3ccc(/C=C/c4ccccc4)c(=O)n3C[C@H]1[C@H](CO)[C@H]2C(=O)NC1CCCC1`?
CASP6 VEID inh: 3

Results for CN1CCSc2ccc(C(=O)Nc3cc(F)ccc3F)cc21 ?
Glyco luc inh: -7; CASP6 VEID inh: 0; SUMO Mot1 rescue: 9; ALR inh: 10; CDK5 inh: -1; NSD2 HMT inh: -13

How did COc1cccc(OCC(=O)Nc2cc(NC(=O)COc3cccc(OC)c3)cc(C(=O)O)c2)c1 do in these assays?
Glyco luc inh: 2; CASP6 VEID inh: 19; SUMO Mot1 rescue: -4; ALR inh: 99*; CDK5 inh: -2; NSD2 HMT inh: -1

Results for COc1ccc(CNC(=O)c2ccc3c(c2)N(C)CCS3)cc1 ?
Glyco luc inh: 2; CASP6 VEID inh: -1; SUMO Mot1 rescue: -1; ALR inh: 96*; CDK5 inh: -1

What do the screens show for `CS(=O)(=O)Nc1ccc(-c2n[nH]c(=S)n2-c2ccccc2)cc1`?
Glyco luc inh: 1; SUMO Mot1 rescue: 58; ALR inh: 97*; CDK5 inh: 1

What do the screens show for `COCC(=O)N1CC2(C1)[C@H](c1ccc(-c3ccc(F)cc3)cc1)[C@H](CO)N2C(C)=O`?
CASP6 VEID inh: 0

How did CO[C@H](CN(C)S(=O)(=O)c1ccc(F)cc1)[C@@H](C)CN(C(=O)Nc1ccccc1F)[C@H](C)CO do in these assays?
CASP6 VEID inh: 1

Results for CCOC(=O)/C(C#N)=C/c1cc2ccccc2nc1Cl ?
Glyco luc inh: 16; CASP6 VEID inh: 2; SUMO Mot1 rescue: 9; ALR inh: 8; CDK5 inh: -1; NSD2 HMT inh: 12

Results for CCCC(=O)NC(NC(=S)Nc1ccc(N=Nc2ccccc2)cc1)C(Cl)(Cl)Cl (stereo unspecified) ?
Glyco luc inh: 30*; CASP6 VEID inh: -3; SUMO Mot1 rescue: 2; ALR inh: 0; CDK5 inh: 1; NSD2 HMT inh: 9

What do the screens show for `COc1ccc2sc3ccccc3c(=O)c2c1`?
Glyco luc inh: 0; SUMO Mot1 rescue: -16; ALR inh: -4; CDK5 inh: 1; NSD2 HMT inh: -4

Results for COc1ccc(-c2cc(C(=O)N3CC4(C)CC3CC(C)(C)C4)no2)cc1OC (stereo unspecified) ?
Glyco luc inh: -5; CASP6 VEID inh: 19; SUMO Mot1 rescue: 879*; ALR inh: -8; CDK5 inh: 0; NSD2 HMT inh: -3

How did Cc1cc(NS(=O)(=O)c2ccc(NC(=O)CCCOc3ccccc3C)cc2)nc(C)n1 do in these assays?
Glyco luc inh: 3; CASP6 VEID inh: 8; SUMO Mot1 rescue: 6; ALR inh: 99*; CDK5 inh: 0; NSD2 HMT inh: 11
